Source: PubChem BioAssay
An excerpt weighted towards active compounds, which were near 7.9% of everything screened.
FMDV antiviral – High Throughput Screening for Foot and Mouth Disease Virus Antivirals. FMDV antiviral cell-based qHTS. Potency, µM (doses to about 57.9 µM), inactives show at the top dose activity change, negative = inhibition, actives largely listed as inhibitors. 1.2% of 410,000 active. AID 1159524, 2015; calls by dose curve; tested in HEK293T cells; note: read-out not given here; potency is the fitted concentration of half-maximal effect; nearly all actives have a fitted effect of over 45% in size
LASV entry inh – qHTS for Inhibitors of binding or entry into cells for Lassa Virus; Potency, µM (titrated, usually from 37.9 µM), without a hit: at the top dose activity change, negative = inhibition, most hits filed as inhibitors; 1.2% of 300,000 active; Lassa virus pseudotype entry inhibition, cell reporter; AID 540256, 2011; calls by dose curve; tested in HEK293 cells; note: potency is the fitted concentration of half-maximal effect; nearly all actives have a fitted effect of over 50% in size
HCMV inh – qHTS Assay for inhibitors of the human cytomegalovirus (HCMV). AID 1259415, 2018. 4.5% of 410,000 active. HFF cells, HCMV-luciferase reporter, 72 h; active compounds read low. activity change, negative = inhibition, % at 57.5 µM; in the data active = activity change below about -60%; inconclusive = no clear call, values can overlap the other calls; inactive = above about -39%
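HFF cells seeded 16 h at 37C, treated with compounds, infected with luciferase-reporter HCMV at MOI 1 PFU/cell; luciferase read at 72 h post infection, normalized to buffer-only and Salinomycin controls.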
HCV inh – qHTS Assay for Inhibitors of Hepatitis C Virus (HCV) | Huh7.5.1 HCVcc-Cre infection, luciferase reporter, 44 h | 3.4% of 340,000 active | AID 651820, 2012 | Potency, µM (doses to about 41.8 µM), for the others: at the highest dose activity change, negative = inhibition, hits mostly inhibitors; active = well fitted inhibition curve with a large enough effect; inconclusive = small, poorly fitted or top-dose-only effect, or another doubt; inactive = no such curve, though single readings can be large or run the other way; note: potency is the fitted concentration of half-maximal effect
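Infectious HCV cell culture screen: compound-treated cells (1,000/well, pre-plated 4 h) are infected with HCVcc-Cre at roughly 0.5 moi and grown 44 h. Infection is quantified by luciferase signal after 15 min substrate incubation at room temperature.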
MARV entry inh – qHTS for inhibitors of binding or entry into cells for Marburg Virus; Marburg virus pseudotyped entry inhibition, cell reporter; AID 540276, 2011; 1.8% of 300,000 active; Potency, µM (highest dose often 37.8 µM), without a hit: at the highest dose activity change, negative = inhibition, hits mostly inhibitors; calls by dose curve; tested in HEK293 cells; note: potency is the fitted concentration of half-maximal effect
Numbers without * were called inactive; ? = inconclusive; · = no result given; ! = not confirmed by another sample; [ ] = remark or other dose. % is set by controls: 0 for no effect and ±100 for the full control effect.

SMILES	FMDV antiviral	LASV entry inh	HCMV inh	HCV inh	MARV entry inh
COc1ccccc1OCCCOc1ccc([N+](=O)[O-])cc1Cl	-5%	19%	-15	22µM*	?
Cc1ccccc1Nc1c(-c2ccncc2)nc2ccc(Cl)cn12	?	19%[46.1 µM]	-61*!	14%	?
CC(C)NC(=O)NC(=O)COC(=O)c1c2c(nc3ccccc13)CCC2	11µM*	·	?	4.5µM*	?
CC1=C(C(=O)N2CCCCCC2)CC(CC(=O)NCCc2ccccn2)C(=O)N1CCCN1CCCC1=O (centres undefined)	·	·	-84*	·	·
CCc1c(C(=O)Nc2ccncc2)csc1C	?	-8%	-100*	?	-16%
Cc1ccccc1NC(=O)C1C(=O)Nc2ccccc2C(=O)N1Cc1ccccc1 (centres undefined)	-1%	·	0	·	·
O=C(O)CCCn1cc(NC(=O)COc2ccccc2F)cn1	10µM*!	?	-15	5%	8%[46.1 µM]
CCC(=NCCc1c(C)[nH]c2ccc(C)cc12)C1=C(O)CC(c2ccccc2)CC1=O (centres undefined)	0%	?	-77*	?	?
CC1(C(=O)N2CCN(c3ccccc3)CC2)CC1(Cl)Cl (centres undefined)	-10%	3%[46.1 µM]	-21	6%	-6%[46.1 µM]
Cc1cccc(OCC(=O)N2CCN(c3nnc(-c4ccccc4)c4ccccc34)CC2)c1	?	·	-32	?	·
O=S(=O)(c1cccs1)N1CCN(c2cccc(Cl)c2)CC1	-8%	?	-5	17%	-17%
O=C(NCc1ccco1)C1=COC2=NC(=O)N(Cc3ccccc3)CCN12	·	·	-8	·	·
CCOc1ccccc1NC(=O)C1CCN(S(=O)(=O)c2ccccc2)CC1	-13%	?	-18	·	-1%[46.1 µM]
CC(=O)C(=Cc1cccc(C#N)c1)C(=O)c1ccccc1	13µM*	·	?	·	·
COCC(=O)Nc1cc(C(=O)N2CCSCC2)cc2nc(-c3ccccc3)n(C)c12	-26%	·	·	·	·
CCN1CCN(c2cc(C)c3cc(NC(=O)c4cc(OC)c(OC)c(OC)c4)ccc3n2)CC1	-3%	-24%[46.1 µM]	-7	·	·
Cc1cc(C)nc(N/N=C/c2sccc2C)n1	62%	1%	-80*	-25%	?
COc1ccc(N(C(=O)C2COc3ccccc3O2)C(C(=O)NC2CCCCC2)c2ccccc2)cc1OC (centres undefined)	-9%	-26%	-63*	?	?
COc1ccc(C(C#N)N2CCC(c3ccccc3)=N2)cc1 (centres undefined)	2%	3%[46.1 µM]	-73*	17%	?
COc1ccc(-c2cn3c(C)c(C(=O)N4CCN(c5ccc(F)cc5)CC4)sc3n2)cc1	6%	·	36	-7%	-1%
CCOc1ccc(N(CC(=O)Nc2ccc(C)c(C)c2)S(=O)(=O)c2c(C)noc2C)cc1	?	·	-71*	?	·
COc1ccc(NC(=O)c2sc3nc4c(cc3c2N)N2CCC4CC2)cc1OC	?	?	-4	·	·
Cc1nc(NC(=O)c2ccco2)sc1-c1csc(Nc2ccc(Cl)cc2Cl)n1	-23%	·	-77*	?	·
Cn1ncc(Cl)c1C(=O)N1CCN(c2cccc(Cl)c2)CC1	-22%	?	9	?	?
COc1cccc(N2CCN(c3ncnc4c3c(-c3ccccc3)cn4-c3ccc(C)cc3)CC2)c1	-2%	27%[46.1 µM]	-63*	·	·
Cc1ccc(S(=O)(=O)Nc2ccc(C(=O)N3CCN(c4ccccc4O)CC3)cc2)cc1[N+](=O)[O-]	-27%	?	-23	9%	17%
CCOC(=O)c1c(-c2ccc(OC)cc2)oc2ccc(OCC(N)=O)cc12	-14%	-22%[46.1 µM]	-10	2.2µM*	-19%[46.1 µM]
Cc1c(C(=O)Nc2ccc(C(=O)O)cc2)nnn1-c1ccccc1	10µM*	?	-74*	·	·
COc1cc(CNC(C)c2ccccc2)cc(Br)c1OCc1ccc(F)cc1 (centres undefined)	-30%	?	?	22µM*	3.5µM*
